Compound activity: PubChem BioAssay, several laboratories
Rtt109 HAT inh = inhibitors of C. albicans Rtt109/Vps75 HAT, primary screen, biochemical, ThioGlo CoA-SH fluorescence, plate reader | Histone acetyltransferase RTT109 (Candida albicans (strain SC5314 / ATCC MYA-2876)), … | purified Rtt109/Vps75, 4 h | inhibition, % at 34.9 µM | 0.16% of 330,000 active;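 active means inhibition of at least 50% in every replicate; inconclusive means best replicate reaches 50% inhibition but some replicates fall short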
ALR inh = inhibitors of human ALR sulfhydryl oxidase, primary screen, biochemical, H2O2 detection, HRP-luminol luminescence, single point; FAD-linked sulfhydryl oxidase ALR (Homo sapiens), P55789; purified ALR, DTT oxidation; inhibition, % (test concentration not listed); 3.8% of 290,000 active; AID 485317, 2010;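 active means mean replicate inhibition above about 79%, with every replicate also reaching it, limit read from the data; inconclusive means only one of the two criteria met; inactive means mean below limit and not every replicate reaching it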
LANA-H2B inh = blockers of LANA interaction with H2A/H2B – biochemical, FP readout, HTS, primary screen; Protein LANA1 (Human herpesvirus 8 type P (isolate GK18)), Q9QR71; cell-free LANA-H2A/H2B peptide, fluorescence polarization; inhibition, % (concentration not given with the values); 0.6% of 320,000 active; AID 2629, 2010; in the data active means inhibition mostly above about 10%, no sharp cut-off; inactive means mostly below about 6.7%
ABHD5-PLIN5 inh = ABHD5-PLIN5 interaction inhibitors, primary screen, cell lysate, split luciferase complementation, luminescence; Split G. princeps luciferase complementation, 4 h; Perilipin-5 (Homo sapiens) + 1-acylglycerol-3-phosphate O-acyltransferase ABHD5 (Homo …; 0.78% of 360,000 active; inhibition, % at 4 µM;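 active means inhibition above the mean inhibition across every tested compound plus 3 SD, cut at about 22% in these data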;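 further: 0% = DMSO only wells and the 100% control is not disclosed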
Target sequence (Q00G26 whole entry, looked up): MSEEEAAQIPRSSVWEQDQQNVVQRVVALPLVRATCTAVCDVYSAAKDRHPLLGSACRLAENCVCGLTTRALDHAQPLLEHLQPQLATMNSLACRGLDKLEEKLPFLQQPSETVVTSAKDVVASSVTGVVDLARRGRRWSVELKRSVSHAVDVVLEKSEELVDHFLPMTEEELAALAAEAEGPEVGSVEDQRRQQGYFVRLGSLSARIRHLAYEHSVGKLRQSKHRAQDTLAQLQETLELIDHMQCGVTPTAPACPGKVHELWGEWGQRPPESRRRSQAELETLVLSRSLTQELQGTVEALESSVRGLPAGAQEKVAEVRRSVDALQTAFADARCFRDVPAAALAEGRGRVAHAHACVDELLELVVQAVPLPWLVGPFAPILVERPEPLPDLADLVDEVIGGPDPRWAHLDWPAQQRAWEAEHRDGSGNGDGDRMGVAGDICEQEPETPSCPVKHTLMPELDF
Target sequence (Q8WTS1 whole entry, looked up): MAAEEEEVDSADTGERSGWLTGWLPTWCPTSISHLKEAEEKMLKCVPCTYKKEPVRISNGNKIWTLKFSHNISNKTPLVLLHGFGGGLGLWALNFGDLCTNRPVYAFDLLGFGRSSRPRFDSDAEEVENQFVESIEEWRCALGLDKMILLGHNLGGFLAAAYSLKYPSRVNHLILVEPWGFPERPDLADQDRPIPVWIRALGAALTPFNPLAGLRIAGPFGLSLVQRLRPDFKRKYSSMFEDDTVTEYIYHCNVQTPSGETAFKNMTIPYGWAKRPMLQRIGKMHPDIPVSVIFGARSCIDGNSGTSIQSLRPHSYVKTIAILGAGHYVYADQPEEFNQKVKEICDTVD
PRMT1 FP inh = PRMT1 methyltransferase inhibitors, primary screen, biochemical, fluorescence polarization; Protein arginine N-methyltransferase 1 (Homo sapiens), Q99873; recombinant PRMT1, activity-based probe fluorescence polarization; inhibition, % at 2.79 µM; 1.3% of 370,000 active;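 active means inhibition above about 21% made by adding two undisclosed values, limit read from the data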
rCAG binder = binders of r(CAG) RNA repeats, primary screen, biochemical, fluorescence. r(CAG) RNA repeat, TO-PRO-1 dye displacement fluorescence. inhibition, % at 3 µM. 1.3% of 370,000 active. AID 651821, 2012;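 active means inhibition above the plate cutoff, the mean of all test compounds on that plate plus 3 SD, cut at about 35% in these data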;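 further: 0% = DMSO alone and 100% = 100 µM mitoxantrone as full dye displacement; higher means more dye released from RNA so lower well fluorescence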
rCAG bind conf = small molecules binding CAG repeat RNA – biochemical, fluorescence, confirmation. shares compounds with rCAG binder. r(CAG) RNA repeat, TO-PRO-1 dye displacement fluorescence. inhibition, % at 3 µM. 70% of 4,300 active;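 active means inhibition above a per-plate cutoff, the mean inhibition of sample wells plus 3 SD, cut at about 35% in these data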;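 further: loss of TO-PRO-1 fluorescence as compound displaces dye from 1x1 AA loop RNA; 0% = DMSO only wells and 100% = 100 µM mitoxantrone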
DNA CAG counter = displacement of TO-PRO-1 from CAG DNA duplex, counter-screen for rCAG RNA repeat binder project, biochemical, fluorescence, TO-PRO-1 dye, d(CAG) DNA oligo. shares compounds with rCAG binder. d(CAG) DNA oligo TO-PRO-1 dye displacement. inhibition, % at 3 µM. 94% of 4,300 active;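 active means inhibition above its plate's cutoff, the mean test-well inhibition plus 3 SD, cut at about 4.8% in these data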;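 further: 0% = DNA dye mix with DMSO and 100% = 100 µM mitoxantrone; hits displace the dye from DNA and so lower well fluorescence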
PRMT1 inh conf = PRMT1 methyltransferase inhibitors, confirmation, biochemical, fluorescence polarization, triplicate | inhibition, % at 2.79 µM | AID 687036, 2013 | 42% of 3,300 active | shares compounds with PRMT1 FP inh | recombinant His-PRMT1, activity-based probe fluorescence polarization;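 active means mean inhibition across replicates above the hit cutoff derived for the earlier primary screen, cut at about 22% in these data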
Numbers without * were called inactive; ? = inconclusive; / = no result shown. Rows were chosen to be rich in hits. Some 5.9% of all compounds tested hit in one or more screens of this group.

SMILES | Rtt109 HAT inh | ALR inh | LANA-H2B inh | ABHD5-PLIN5 inh | PRMT1 FP inh | rCAG binder | rCAG bind conf | DNA CAG counter | PRMT1 inh conf
Nc1ccccc1Sc1ccc(C(=O)c2ccccc2C(=O)O)cc1[N+](=O)[O-] | 42.8 | 45.7 | 0.0 | -12.5 | 72.3* | 63.7* | 48.1* | 15.2* | 18.8
CCc1c(C(=O)C(C)O)c2n3c1CCC[C@@H]3CC2 (stereo partly drawn) | / | / | / | / | 4.3 | / | / | / | /
N#Cc1c(C(F)(F)F)cc(-c2ccco2)nc1SCc1ccccn1 | 0.1 | -4.9 | -0.2 | -5.4 | 34.7* | 37.0* | 19.1 | 5.3* | -6.7
CN(CCC#N)C(=O)COC(=O)c1c2c(nc3ccccc13)/C(=C/c1ccco1)CC2 | 2.2 | -35.6 | 2.7 | 18.6 | 40.7* | 68.9* | 51.8* | 28.5* | 29.1*
CC1=C(C(=O)Nc2ccccc2)C(c2ccc(C)o2)n2c(s/c(=C\c3ccco3)c2=O)=N1 (stereo not drawn) | 7.9 | / | / | 0.3 | 53.1* | 37.9* | 12.1 | 7.1* | -2.9
CC(=O)C[C@@H]1SC[C@H](c2ccccc2)N1S(=O)(=O)c1ccc(C)cc1 | / | / | / | 7.1 | 2.3 | 0.6 | / | / | /
COc1ccc(S(=O)(=O)Nc2cc(Sc3ncn[nH]3)c(O)c3ccccc23)cc1 | / | / | / | / | 95.9* | 42.6* | 23.9 | 9.8* | 86.9*
O=C(COC(=O)c1cc(-c2ccco2)nc2ccccc12)NCc1ccc2c(c1)OCO2 | 3.0 | 22.4 | 0.3 | 0.8 | 35.1* | 37.5* | 15.4 | 8.0* | 19.5
O=C(CCCN1C(=O)/C(=C\c2ccco2)SC1=S)Nc1ccc(O)cc1C(=O)O | ? | 20.4 | 0.4 | 11.6 | 61.8* | 89.7* | 77.9* | 42.9* | 36.7*
O=S(=O)(c1ccc(F)c(F)c1)N1CCCCCCC1 | / | / | / | -5.9 | -2.5 | -0.1 | / | / | /
COc1cccc(NS(=O)(=O)c2ccc3c(c2)C2C=CCC2C(c2ccc(C(=O)O)cc2)N3)c1 (stereo not drawn) | -0.4 | -8.7 | 3.1 | 18.4 | 42.3* | 95.7* | 90.0* | 62.3* | 30.1*
CCOC(=O)C1=C(C)N=c2sc(=Cc3ccc(OCC(=O)O)cc3)c(=O)n2C1c1ccc(Cl)cc1 (stereo not drawn) | / | / | / | -7.6 | 41.6* | 83.2* | 58.7* | 25.6* | 13.2
CCC1=NN2C(=N)/C(=C\c3ccc(SCc4ccco4)o3)C(=O)N=C2S1 | 0.3 | ? | -1.0 | 3.1 | 38.8* | 65.0* | 55.6* | 20.3* | 14.7
O=C(C[C@H]1CC[C@@H]2[C@H](COC[C@H](O)CN2Cc2cccc(C(F)(F)F)c2)O1)NCCc1ccccc1 | / | / | / | -6.8 | -1.8 | 2.0 | / | / | /
NS(=O)(=O)c1ccc(-c2ccc(/C=C3\SC(=S)N(C4CCS(=O)(=O)C4)C3=O)o2)cc1 (stereo not drawn) | -3.2 | 12.1 | -3.2 | 1.3 | 41.7* | 35.1* | 18.9 | 14.0* | -8.2
O=C(CN1C(=O)/C(=C/c2ccco2)SC1=S)Nc1ccc(C(=O)O)c(O)c1 | 0.8 | 12.3 | 4.5 | 1.1 | 52.3* | 92.9* | 85.2* | 52.9* | 34.9*
C[C@@H]1ON(C)[C@H]2C[C@H]3c4[nH]c5c(-c6cccc(Cl)c6)cccc5c4CCN3C(=O)[C@@H]12 | / | / | / | / | 2.0 | 13.0 | / | / | /
Cc1ccc(OCC(=O)N2CC(C)CC(C)C2)c([N+](=O)[O-])n1 (stereo not drawn) | -6.2 | -10.0 | 3.6 | -4.7 | 2.4 | 0.7 | / | / | /
Cc1ccnc(NC(=O)C2CCCN(S(=O)(=O)c3cnc[nH]3)C2)c1 (stereo not drawn) | -8.2 | 31.0 | 1.4 | -0.7 | 7.8 | -1.4 | / | / | /
COc1ccccc1N1CSC2=C(C#N)C(c3ccc(SC)cc3)CC(=O)N2C1 (stereo not drawn) | 2.3 | / | 1.2 | -25.0 | 38.6* | 40.0* | 46.6* | 18.7* | 63.6*
COc1cc2c(c(OC)c1OC)-c1ccc(NCc3ccccc3)c(=O)cc1C(NC(C)=O)CC2 (stereo not drawn) | / | / | / | -0.1 | -1.0 | 2.9 | / | / | /
CC(OC(=O)[C@@H](NS(=O)(=O)c1ccccc1)C(C)C)C(=O)c1c(N)n(C)c(=O)n(C)c1=O (stereo partly drawn) | / | / | / | -4.2 | 0.1 | -0.4 | / | / | /
O=C(CCCN1C(=O)/C(=C/c2ccco2)SC1=S)Nc1cccc(C(=O)O)c1 | 21.8 | -10.7 | 16.5 | 12.1 | 32.7* | 67.9* | 45.4* | 17.0* | 13.7
Cc1ccc(/C=c2\s/c(=C(/C#N)C(=O)N3CCCC3)n(Cc3ccco3)c2=O)s1 | 9.0 | / | 3.0 | 19.9 | 26.0* | 34.6* | 12.4 | 10.2* | -0.5
COc1ccc(CCn2c(N)c(C(=O)NCc3ccco3)c3nc4ccccc4nc32)cc1 | 7.5 | 19.0 | 0.0 | 20.9 | 3.6 | 20.1 | / | / | /
SMILES | Rtt109 HAT inh | ALR inh | LANA-H2B inh | ABHD5-PLIN5 inh | PRMT1 FP inh | rCAG binder | rCAG bind conf | DNA CAG counter | PRMT1 inh conf
COc1cc(NC(=O)CSc2ncnc3sc4c(c23)CCCC4)c(C(=O)O)cc1OC | -6.0 | 88.3* | -5.1 | 2.0 | 32.3* | 67.2* | 52.5* | 17.4* | 6.8
O=C(Nc1nncs1)c1cc(-c2ccco2)nc2ccccc12 | -0.1 | 10.5 | 3.4 | 6.3 | 36.1* | 47.8* | 15.9 | 7.1* | 8.7
Cn1c(-c2ccc(Br)cc2)cnc1NCc1cccnc1 | -7.3 | 20.5 | 6.0 | -0.3 | -4.5 | 2.6 | / | / | /
O=C(/C(=N\Nc1ccc([N+](=O)[O-])cc1)Sc1nnnn1-c1ccccc1)c1ccccc1 | 15.9 | 1.0 | 3.9 | -6.1 | 4.5 | 34.0 | / | / | /
CCOc1ccc(/C=C\c2nc(O)c([N+](=O)[O-])c(=O)[nH]2)cc1OCC | -16.8 | ? | -4.5 | 5.2 | -1.2 | 3.2 | / | / | /
CN(Cc1ccccc1)C(=O)C1CCN(S(=O)(=O)c2ccc3nc4c(c(C(=O)O)c3c2)CCCC4)CC1 | 6.8 | -8.7 | 2.4 | 3.1 | 8.4 | 53.9* | 54.5* | 16.6* | /
CCNC(=S)NNC(=O)c1cnccn1 | / | / | / | / | -4.5 | 1.2 | / | / | /
